Reference: paper PMC7862700, “An all-to-all approach to the identification of sequence-specific readers for epigenetic DNA modifications on cytosine”

Key:
Test in all cases: DAPPL (digital affinity profiling via proximity ligation, sequencing); 10 mM Tris-HCl pH 7.5, 50 mM NaCl, 1 mM DTT, 4% glycerol, room temperature, 30 min; GST-TFs on glutathione beads, 16-mer random dsDNA library, 0.1% formaldehyde crosslink after washing; high values mean tight binding
Settings in all cases: protein: recombinant; tags: N-terminal GST; dsDNA, one strand shown
FLI1 = molecular target: T1, FLI1 (Homo sapiens, UniProt Q01543 1-452)
T1 sequence: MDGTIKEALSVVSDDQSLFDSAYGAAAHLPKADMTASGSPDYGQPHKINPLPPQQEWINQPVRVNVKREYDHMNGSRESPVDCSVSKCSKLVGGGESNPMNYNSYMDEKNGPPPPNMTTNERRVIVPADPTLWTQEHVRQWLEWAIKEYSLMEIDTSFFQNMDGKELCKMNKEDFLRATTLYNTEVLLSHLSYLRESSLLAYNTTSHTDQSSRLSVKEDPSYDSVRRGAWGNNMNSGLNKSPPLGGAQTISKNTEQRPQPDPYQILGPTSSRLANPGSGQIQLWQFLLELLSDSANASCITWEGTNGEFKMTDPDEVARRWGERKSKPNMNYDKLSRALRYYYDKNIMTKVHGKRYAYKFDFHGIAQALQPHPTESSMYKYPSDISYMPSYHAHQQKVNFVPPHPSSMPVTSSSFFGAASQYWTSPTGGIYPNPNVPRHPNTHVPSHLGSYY
Procedure, shortened: (§1)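 Yeast served to express human transcription factors as GST fusions, which were then captured on glutathione beads and labelled with DNA barcodes. Pooled with a tag-only sample, they were incubated with 200 nmole of a 16-mer random double-stranded DNA library for 30 min at room temperature in Tris/NaCl/DTT/glycerol buffer, washed, crosslinked with 0.1% formaldehyde, ligated by proximity, amplified by PCR and sequenced. Dividing each hexamer's read frequency for a factor by its frequency for the tag-only sample gives the binding signal.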

GABPA = molecular target: T2, GABPA (Homo sapiens, UniProt Q06546 1-454)
T2 sequence: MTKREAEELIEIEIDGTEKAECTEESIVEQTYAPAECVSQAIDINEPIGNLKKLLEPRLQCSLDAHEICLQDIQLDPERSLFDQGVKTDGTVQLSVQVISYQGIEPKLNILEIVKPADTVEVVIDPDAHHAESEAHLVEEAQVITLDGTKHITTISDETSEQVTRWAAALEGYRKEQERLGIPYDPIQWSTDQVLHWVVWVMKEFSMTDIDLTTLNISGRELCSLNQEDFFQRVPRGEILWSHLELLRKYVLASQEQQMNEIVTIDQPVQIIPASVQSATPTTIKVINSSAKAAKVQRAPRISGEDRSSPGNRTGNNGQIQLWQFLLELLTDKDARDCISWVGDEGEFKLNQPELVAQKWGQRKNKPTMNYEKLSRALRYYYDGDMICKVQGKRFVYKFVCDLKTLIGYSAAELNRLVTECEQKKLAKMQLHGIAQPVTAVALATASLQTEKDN
Procedure, shortened: as §1

SPIB = SPIB (Homo sapiens, UniProt Q01892 1-262)
SPIB, sequence (Q01892 whole entry): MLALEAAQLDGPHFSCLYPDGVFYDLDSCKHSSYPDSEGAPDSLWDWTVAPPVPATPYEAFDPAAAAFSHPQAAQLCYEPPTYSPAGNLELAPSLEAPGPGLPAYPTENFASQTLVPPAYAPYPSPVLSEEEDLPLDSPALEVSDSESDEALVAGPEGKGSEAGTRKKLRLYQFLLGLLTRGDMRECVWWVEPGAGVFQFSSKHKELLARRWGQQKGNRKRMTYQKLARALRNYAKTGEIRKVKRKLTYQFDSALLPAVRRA
Procedure, shortened: as §1

ELK3 = molecular target: T3, ELK3 (Homo sapiens, UniProt P41970 1-407)
T3 sequence: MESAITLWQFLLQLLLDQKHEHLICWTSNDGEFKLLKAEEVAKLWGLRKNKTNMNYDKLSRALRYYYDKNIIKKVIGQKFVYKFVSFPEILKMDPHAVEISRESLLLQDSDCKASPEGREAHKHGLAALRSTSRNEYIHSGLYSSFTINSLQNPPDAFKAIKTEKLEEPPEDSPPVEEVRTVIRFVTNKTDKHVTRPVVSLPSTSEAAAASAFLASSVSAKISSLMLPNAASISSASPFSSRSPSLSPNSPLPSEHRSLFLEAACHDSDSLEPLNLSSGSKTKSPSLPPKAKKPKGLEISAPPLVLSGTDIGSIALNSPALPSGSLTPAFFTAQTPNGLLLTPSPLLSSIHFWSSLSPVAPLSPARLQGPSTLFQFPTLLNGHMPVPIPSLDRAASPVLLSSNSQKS
Procedure, shortened: as §1

ELK1 = molecular target: T4, ELK1 (Homo sapiens, UniProt P19419 1-428)
T4 sequence: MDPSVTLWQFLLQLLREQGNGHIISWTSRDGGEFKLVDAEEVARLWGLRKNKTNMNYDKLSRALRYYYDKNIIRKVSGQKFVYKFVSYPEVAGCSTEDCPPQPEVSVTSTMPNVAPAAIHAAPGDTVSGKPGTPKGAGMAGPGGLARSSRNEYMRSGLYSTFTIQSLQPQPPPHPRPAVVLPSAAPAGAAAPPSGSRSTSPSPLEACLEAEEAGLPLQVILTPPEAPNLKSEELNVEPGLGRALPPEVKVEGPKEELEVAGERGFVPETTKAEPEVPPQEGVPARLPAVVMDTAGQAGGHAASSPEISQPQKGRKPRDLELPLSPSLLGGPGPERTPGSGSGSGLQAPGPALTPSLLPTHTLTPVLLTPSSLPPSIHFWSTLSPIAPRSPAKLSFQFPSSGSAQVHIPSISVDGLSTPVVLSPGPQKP
Procedure, shortened: as §1

ERG = molecular target: T5, ERG (Homo sapiens, UniProt P11308 1-479)
T5 sequence: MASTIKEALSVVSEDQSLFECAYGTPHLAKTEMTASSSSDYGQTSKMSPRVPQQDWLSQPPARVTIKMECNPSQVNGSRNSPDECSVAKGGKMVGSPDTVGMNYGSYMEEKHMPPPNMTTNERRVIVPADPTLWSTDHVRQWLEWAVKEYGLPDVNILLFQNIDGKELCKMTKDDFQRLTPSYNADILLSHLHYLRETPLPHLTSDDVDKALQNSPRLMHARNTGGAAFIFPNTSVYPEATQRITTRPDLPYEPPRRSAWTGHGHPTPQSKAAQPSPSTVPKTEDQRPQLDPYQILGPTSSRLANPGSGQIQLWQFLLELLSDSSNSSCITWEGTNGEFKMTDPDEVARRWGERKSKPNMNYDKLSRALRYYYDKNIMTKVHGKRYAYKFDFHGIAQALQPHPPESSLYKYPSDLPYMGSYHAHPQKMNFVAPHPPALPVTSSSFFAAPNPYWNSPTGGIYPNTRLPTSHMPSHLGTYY
Procedure, shortened: as §1

ELF1 = ELF1 (Homo sapiens, UniProt P32519 1-619)
ELF1, sequence (P32519 whole entry): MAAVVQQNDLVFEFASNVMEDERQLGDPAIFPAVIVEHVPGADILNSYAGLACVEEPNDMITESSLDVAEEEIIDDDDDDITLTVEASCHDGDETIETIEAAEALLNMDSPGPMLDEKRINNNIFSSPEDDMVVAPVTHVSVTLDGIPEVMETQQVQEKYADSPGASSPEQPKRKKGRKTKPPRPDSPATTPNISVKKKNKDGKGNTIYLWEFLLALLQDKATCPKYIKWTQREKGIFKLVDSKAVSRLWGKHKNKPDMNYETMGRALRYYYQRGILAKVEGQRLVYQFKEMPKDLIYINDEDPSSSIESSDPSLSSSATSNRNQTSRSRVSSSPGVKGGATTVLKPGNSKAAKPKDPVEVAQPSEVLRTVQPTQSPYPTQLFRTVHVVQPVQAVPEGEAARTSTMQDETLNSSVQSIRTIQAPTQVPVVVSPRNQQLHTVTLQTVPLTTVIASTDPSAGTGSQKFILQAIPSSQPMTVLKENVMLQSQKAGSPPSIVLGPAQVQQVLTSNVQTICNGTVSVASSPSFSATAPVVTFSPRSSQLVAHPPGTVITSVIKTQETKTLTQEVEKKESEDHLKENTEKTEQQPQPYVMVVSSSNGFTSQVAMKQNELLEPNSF
Procedure, shortened: as §1

EHF = molecular target: T6, EHF (Homo sapiens, UniProt Q9NZC4 1-300)
T6 sequence: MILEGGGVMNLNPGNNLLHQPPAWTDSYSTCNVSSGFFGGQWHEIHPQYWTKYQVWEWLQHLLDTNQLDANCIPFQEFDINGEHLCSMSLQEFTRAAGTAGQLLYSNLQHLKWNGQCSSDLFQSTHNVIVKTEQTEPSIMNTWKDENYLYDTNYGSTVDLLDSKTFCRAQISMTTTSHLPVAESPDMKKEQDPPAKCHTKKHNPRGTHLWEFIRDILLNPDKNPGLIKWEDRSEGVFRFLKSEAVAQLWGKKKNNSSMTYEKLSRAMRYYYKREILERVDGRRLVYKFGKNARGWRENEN
Procedure, shortened: as §1

ELK4 = molecular target: T7, ELK4 (Homo sapiens, UniProt P28324-2 1-405)
T7 sequence: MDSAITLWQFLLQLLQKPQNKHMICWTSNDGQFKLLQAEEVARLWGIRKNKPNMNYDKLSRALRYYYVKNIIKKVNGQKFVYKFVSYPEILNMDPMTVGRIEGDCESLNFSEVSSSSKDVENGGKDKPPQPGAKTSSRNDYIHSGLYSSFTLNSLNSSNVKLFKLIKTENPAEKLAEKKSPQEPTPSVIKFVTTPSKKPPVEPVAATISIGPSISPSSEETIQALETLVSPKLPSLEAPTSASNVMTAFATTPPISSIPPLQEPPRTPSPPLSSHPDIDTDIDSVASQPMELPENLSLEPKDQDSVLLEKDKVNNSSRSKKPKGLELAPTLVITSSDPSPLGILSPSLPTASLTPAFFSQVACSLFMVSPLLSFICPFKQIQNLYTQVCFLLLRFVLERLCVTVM
Procedure, shortened: as §1

ETV2 = molecular target: T8, ETV2 (Homo sapiens, UniProt O00321 1-342)
T8 sequence: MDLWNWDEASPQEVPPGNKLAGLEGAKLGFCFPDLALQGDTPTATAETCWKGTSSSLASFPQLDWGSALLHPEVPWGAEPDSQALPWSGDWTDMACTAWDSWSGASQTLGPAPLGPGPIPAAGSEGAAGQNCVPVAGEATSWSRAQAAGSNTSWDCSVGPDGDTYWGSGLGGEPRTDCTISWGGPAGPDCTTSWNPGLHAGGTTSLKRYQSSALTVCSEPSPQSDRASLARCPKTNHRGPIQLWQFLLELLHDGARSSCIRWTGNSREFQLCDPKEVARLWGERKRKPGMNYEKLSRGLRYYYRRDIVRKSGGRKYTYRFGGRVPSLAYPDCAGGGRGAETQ
Procedure, shortened: as §1

ETV3L = molecular target: T9, ETV3L (Homo sapiens, UniProt Q6ZN32 1-361)
T9 sequence: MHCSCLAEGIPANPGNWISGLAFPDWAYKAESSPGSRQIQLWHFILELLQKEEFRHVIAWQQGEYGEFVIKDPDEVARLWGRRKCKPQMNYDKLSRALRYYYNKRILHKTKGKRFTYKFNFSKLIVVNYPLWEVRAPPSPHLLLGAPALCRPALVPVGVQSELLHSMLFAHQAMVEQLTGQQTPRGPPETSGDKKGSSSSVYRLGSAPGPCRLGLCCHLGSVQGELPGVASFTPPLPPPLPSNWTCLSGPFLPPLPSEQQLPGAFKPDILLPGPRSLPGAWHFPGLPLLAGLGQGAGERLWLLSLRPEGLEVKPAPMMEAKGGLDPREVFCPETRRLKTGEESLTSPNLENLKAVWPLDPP
Procedure, shortened: as §1

ETV7 = molecular target: T10, ETV7 (Homo sapiens, UniProt Q9Y603 1-341)
T10 sequence: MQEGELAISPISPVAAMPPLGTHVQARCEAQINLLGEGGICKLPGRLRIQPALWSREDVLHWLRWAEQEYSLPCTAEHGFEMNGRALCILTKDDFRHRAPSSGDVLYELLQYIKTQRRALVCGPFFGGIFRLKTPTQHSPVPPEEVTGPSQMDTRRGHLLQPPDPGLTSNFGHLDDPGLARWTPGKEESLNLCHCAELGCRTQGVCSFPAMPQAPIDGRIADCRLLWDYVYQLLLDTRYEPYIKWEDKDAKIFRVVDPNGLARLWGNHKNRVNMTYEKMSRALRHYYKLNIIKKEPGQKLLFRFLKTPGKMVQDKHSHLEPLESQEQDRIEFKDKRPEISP
Procedure, shortened: as §1

ETV3 = molecular target: T11, ETV3 (Homo sapiens, UniProt P41162-2 1-143)
T11 sequence: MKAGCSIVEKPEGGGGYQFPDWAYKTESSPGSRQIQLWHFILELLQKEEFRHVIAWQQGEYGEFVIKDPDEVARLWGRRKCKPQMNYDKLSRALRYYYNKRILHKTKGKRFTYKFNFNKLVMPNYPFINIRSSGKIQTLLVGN
Procedure, shortened: as §1

GACTCA
binding signal (FLI1): 1.06 fold enrichment (6-mer frequency, TF over GST control)
binding signal (GABPA): 1.02 fold enrichment (6-mer frequency, TF over GST control)
binding signal (SPIB): 1.09 fold enrichment (6-mer frequency, TF over GST control)
binding signal (ELK3): 1.04 fold enrichment (6-mer frequency, TF over GST control)

CAGCGC
binding signal (FLI1): 1.09 fold enrichment (6-mer frequency, TF over GST control)
binding signal (ELK1): 1.03 fold enrichment (6-mer frequency, TF over GST control)
binding signal (GABPA): 1.01 fold enrichment (6-mer frequency, TF over GST control)
binding signal (ERG): 1.03 fold enrichment (6-mer frequency, TF over GST control)
binding signal (ELF1): 1.08 fold enrichment (6-mer frequency, TF over GST control)
binding signal (EHF): 1.01 fold enrichment (6-mer frequency, TF over GST control)
binding signal (SPIB): 1.07 fold enrichment (6-mer frequency, TF over GST control)
binding signal (ELK3): 1.06 fold enrichment (6-mer frequency, TF over GST control)
binding signal (ELK4): 1.06 fold enrichment (6-mer frequency, TF over GST control)
binding signal (ETV2): 1.07 fold enrichment (6-mer frequency, TF over GST control)
binding signal (ETV3L): 1.09 fold enrichment (6-mer frequency, TF over GST control)
binding signal (ETV7): 1.02 fold enrichment (6-mer frequency, TF over GST control)
binding signal (ETV3): 1 fold enrichment (6-mer frequency, TF over GST control)

GTGACT
binding signal (FLI1): 1.02 fold enrichment (6-mer frequency, TF over GST control)
binding signal (ETV3L): 1.01 fold enrichment (6-mer frequency, TF over GST control)
